Experimental data from PubChem BioAssay AID620 (Sanford-Burnham Center for Chemical Genomics, 2007).
About 360 (0.41%) of roughly 87,000 compounds were called active. Shown is part of a subset that was picked to be rich in actives. Unmarked numbers belong to inactive results. Cut-off read from the data, not from the text of the source: active = cytotoxicity above about 50%; inactive = the rest.

Assay: HT1080 cell viability loss – fluorescence readout (AID 620);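 note: cells exposed to compound overnight then 4 h with Alamar Blue; 0% = vehicle DMSO and 100% = killing control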
Conditions: at 10 µM, stronger effect = higher value

| Compound | cytotoxicity |
| --- | --- |
| CC(=O)c1ccc(OC(C)C)c(CN2CCCCC2)c1 | 1.8% |
| N#CC1=C(N)Oc2cc(O)ccc2C1c1cccs1 (configuration not stated) | -3.3% |
| Cc1cc(=O)[nH]c(N2CCc3ccccc3C2)n1 | 1.4% |
| COc1ccc(-n2nnnc2-c2cccc(OC)c2)cc1 | 48.1% |
| COc1ccc(-n2nnnc2S(=O)(=O)CC(=O)N2CCCCC2)cc1 | 54.3% (active) |
| N#CCSc1nnc(Cc2cccs2)n1C1CCCCC1 | 11.1% |
| CCOC(=O)C1=C(N)n2c(s/c(=C/c3ccccc3)c2=O)=C(C(=O)OCC)C1c1ccccc1 (configuration not stated) | -1.6% |
| Cc1cc(C)n(/N=C\c2c(O)ccc3ccccc23)c(=O)c1C(N)=O | 0% |
| NS(=O)(=O)c1ccc(Nc2nc(-c3ccc4ccccc4c3)cs2)cc1 | -2.9% |
| CCOc1ccccc1NS(=O)(=O)c1ccc(Br)s1 | 20.7% |
| CN(C)CCCN1c2ccccc2Sc2ccccc21 | 15.9% |
| Cn1c(=O)c2c(nc(NCc3ccccc3)n2Cc2ccc(F)cc2)n(C)c1=O | -1.5% |
| Cc1cccc2cc(C#N)c(SCC(=O)N3CCC(C)CC3)nc12 | -4.3% |
| CCC(=O)N1CCN(c2ccc(NC(=O)c3cc4ccccc4o3)cc2)CC1 | 1.3% |
| Cc1[nH]nc2c1C(C(C)C)C(C#N)=C(N)O2 (configuration not stated) | 11.3% |
| COc1ccc2nc(NC(=O)c3cc(C)oc3C)sc2c1 | -5.9% |
| COc1ccccc1N1CCN(C(=O)C2CCN(S(=O)(=O)c3ccccc3)CC2)CC1 | -0.7% |
| Nc1nc(SCc2ccc(Cl)cc2)[nH]c(=O)c1-c1ccccc1 | 1.6% |
| COc1ccc(-c2n[nH]c(C)c2-c2ccc(Cl)cc2)c(O)c1 | -10.8% |
| CCCC1(C)SC(NC(C)=O)=NN1C(C)=O (configuration not stated) | -1.8% |
| Cc1oc(C(=O)O)cc1COc1ccc2c(C)cc(=O)oc2c1 | -7.7% |
| Cc1cccc(N2CCN(C(=O)c3ccncc3)CC2)c1C | 21.3% |
| C=CCSc1nccc(-c2nn(-c3ccc(C)cc3)ccc2=O)n1 | 44.5% |
| COc1cc(C(=O)N2CCN(c3cc(Cl)ccc3Cl)CC2)cc(OC)c1OC | 66% (active) |
| O=C(NC(Cc1ccc2c(c1)OCO2)C(=O)N1CCCC1C(=O)O)c1ccccc1 (configuration not stated) | 3.5% |

| Compound | cytotoxicity |
| --- | --- |
| CC(=O)N(c1ccc(Cl)cc1)c1c[nH]c2ccccc12 | 3.1% |
| CCCc1nc2oc3cc(OC)ccc3c(=O)c2c(=O)n1Cc1ccco1 | -4.1% |
| COc1ccccc1-n1cnc2cc(NCc3cccs3)ccc21 | 60% (active) |
| Cc1cc(NC(=O)COC(=O)c2ccc(S(=O)(=O)N3CCCc4ccccc43)cc2)no1 | 52.4% (active) |
| Cc1ccc(OCc2nn3c(-c4n[nH]c5c4CCC5)nnc3s2)cc1 | 3.7% |
| CCn1c(SCC(=O)O)nnc1C1CCCCC1 | 3.3% |
| CCOc1ccccc1NC(=O)CN(c1ccc(OC)cc1)S(=O)(=O)c1c(C)noc1C | 53.1% (active) |
| Cn1c(=O)c2c(nc(NCCc3ccccc3)n2Cc2ccc(F)cc2)n(C)c1=O | 0.4% |
| O=C(OCC#CCSc1nnc(-c2ccc([N+](=O)[O-])cc2)o1)c1cccs1 | -10.8% |
| Cc1cc2nc(NC3=NCN(CCCN4CCOCC4)CN3)nc(C)c2cc1C | 4.7% |
| CC(C)Oc1ccccc1C1CC(=O)Nc2cc3c(cc21)OCCO3 (configuration not stated) | 70.5% (active) |
| Cc1c(NC(=O)c2ccc(=O)oc2)c(=O)n(-c2ccccc2)n1C | 32.6% |
| O=S(=O)(c1ccc2c(c1)nc(COc1ccc(Cl)cc1)n2CC1CCCO1)N1CCOCC1 (configuration not stated) | 96.6% (active) |
| CCOCCOC(=O)c1[nH]c2c(c1C)C(=O)CC(c1ccc(N(C)C)cc1)C2 (configuration not stated) | -3.6% |
| CCCCS(=O)(=O)/C=C\C=C/S(=O)(=O)CCCC | 94% (active) |
| O=C1C2CC=C(Cl)CC2C(=O)N1c1ncn[nH]1 (configuration not stated) | -1.3% |
| COc1cccc(OCC(=O)Nc2c(C(=O)Nc3ccc(OC)cc3OC)oc3ccccc23)c1 | 2.3% |
| COc1ccc(C2=Nn3c(nnc3-c3ccncc3)SC2)cc1 | -6.8% |
| CSc1cc(-c2ccccc2)n(Cc2ccc(Cl)cc2Cl)c(=O)c1C#N | -9.5% |
| CCCCCC(=O)OC(CN1CCCCC1)CN1CCCC1=O (configuration not stated) | 6.6% |
| CC(C)Oc1ccccc1C1CC(=O)Nc2cc3c(cc21)OCO3 (configuration not stated) | 67.4% (active) |
| c1ccc(CSc2ncccn2)cc1 | 4.3% |
| CCSc1nnc(NC(=O)c2ccc3c(c2)OCO3)s1 | 55.2% (active) |
| Cc1c(C(=O)OCCOC(C)C)[nH]c2c1C(=O)CC(C)(C)C2 | -5.6% |
| CC1Cc2ccccc2N1S(=O)(=O)c1ccc2c(c1)n(C)c(=O)c(=O)n2C (configuration not stated) | -1.8% |

| Compound | cytotoxicity |
| --- | --- |
| Cc1ccc(-n2c(C)nc3c(cnn3-c3ccc(F)cc3)c2=O)cc1 | -1.6% |
| CNS(=O)(=O)c1ccc(Oc2ccc(S(=O)(=O)NC)cc2)cc1 | -5.5% |
| C=CCn1cc(C(=O)OC)c(=O)c2cc(S(=O)(=O)N3CCC(C)CC3)ccc21 | 6.1% |
| CCCc1cc(=O)[nH]c(SCC(=O)C(C)(C)C)n1 | -8.7% |
| c1ccc(-c2noc(C3CCCCC3)n2)nc1 | -7.2% |
| COc1ccccc1N(CC(=O)NC1CCCCC1)S(C)(=O)=O | -0.7% |
| COc1cccc(C2CC(=O)Nc3cc4c(cc32)OCCO4)c1OC(C)C (configuration not stated) | 0.6% |
| O=C(N/N=C/C(Br)=C/c1ccccc1)c1n[nH]c2c1CCC2 | 66.4% (active) |
| Cc1c(C(=O)N2CCOCC2)[nH]c2c1C(=O)CC(c1ccccc1Cl)C2 (configuration not stated) | 34.2% |
| COc1ccccc1NS(=O)(=O)c1cc(Cl)ccc1OC | 16.4% |
| CO/N=C/NC(=O)Cc1cn(-c2ncc(C(F)(F)F)cc2Cl)c2ccccc12 | 7.8% |
| COC(=O)CCS(=O)(=O)c1nc(-c2ccccc2)cc(C(F)(F)F)n1 | 2.4% |
| O=C(NCCN1CCN(c2ccccc2F)CC1)C1CC(=O)N(C2CCCC2)C1 (configuration not stated) | 7% |
| COC(=O)[C@@]1(Cc2ccccc2)[C@H]2c3cc(C(=O)N(C)C)n(Cc4ccc(S(C)(=O)=O)cc4)c3C[C@H]2CN1C(=O)c1ccccc1 | 2.9% |
| Brc1ccc(-c2cn3cccnc3n2)cc1 | 9.4% |
| O=C(CCl)Nc1cc(-c2ccccc2)nn1-c1ccccc1 | 54.1% (active) |
| CCOc1ccc(NC(=O)c2cc3cc4ccc(OC)cc4nc3o2)cc1 | -4.9% |
| O=c1c2ccccc2c(C=NC2CCS(=O)(=O)C2)c(O)n1-c1ccccc1 (configuration not stated) | -6.8% |
| CC1CCCCN1C(=O)CSc1ccc(-c2ccc(F)cc2)nn1 (configuration not stated) | -10.9% |
| COc1cc(C)c(C(C)C)cc1S(=O)(=O)n1cnc(C)c1 | 61.2% (active) |
| Cc1nnc(Sc2nc3c(c(=O)[nH]c(=O)n3C)n2Cc2ccccc2Cl)s1 | 1% |
| COc1ccc2c(c1OC)C(=O)OC2Nc1ncc(Br)cc1Br (configuration not stated) | 6.2% |
| CCSc1nnc(NC(=O)c2csc(C)c2)s1 | 25.7% |
| COc1cc(NS(=O)(=O)c2cc(C)ccc2OC)c(OC)cc1Cl | -2.6% |
| CCOC(=O)CSCC(=O)Nc1ccc(S(=O)(=O)N2CCCCC2)cc1 | 6.7% |

| Compound | cytotoxicity |
| --- | --- |
| CC(C)=CCC/C(C)=C/CCC(C)NCCN1CCNCC1 (configuration not stated) | 6.9% |
| Cc1noc(C)c1CSc1nc2ccccc2c(=O)n1-c1ccccc1 | 48.9% |
| CCOC(=O)N1CCN(C(=O)c2ccc(CS(=O)(=O)c3ccc(OC)cc3)o2)CC1 | 0.8% |
| OC(CNCCc1ccccc1)c1ccccc1 (configuration not stated) | -2.3% |
| CCOc1ccccc1C1CC(=O)NC2=C1C(=O)CCC2 (configuration not stated) | 11.2% |
| COc1ccc(C(=O)c2ccc(N(C)C)cc2)c2ccccc12 | 63.3% (active) |
| O=C(NCC(c1cccs1)N1CCOCC1)c1ccc(Br)o1 (configuration not stated) | 56.3% (active) |
| Cc1cccc(C)c1-n1c(C)cc(/C=C2\NC(=O)NC2=O)c1C | 15.3% |
| CC[C@H]1CN2CCc3cc(OC)c(OC)cc3[C@@H]2C[C@@H]1C[C@H]1NCCc2cc(OC)c(OC)cc21 | 78.8% (active) |
| CCOC(=O)c1[nH]c(C)c(C(=O)Nc2ccccc2F)c1C | 44.7% |
| COc1ccc(C2C(C(C)=O)=C(O)C(=O)N2C)c(OC)c1 (configuration not stated) | 5.8% |
| COc1ccc2c(c1)sc1nc(-c3ccccc3)cn12 | 75.6% (active) |
| CCc1ccc2c(c1)[C@]1(C(=O)N2)[C@@H]2C(=O)N(Cc3ccccc3)C(=O)[C@@H]2[C@@H]2CCCN21 | -2.5% |
| O=C(NCC(c1cccs1)N1CCOCC1)c1ccco1 (configuration not stated) | 9% |
| O=C(Cc1ccc(Br)cc1)OCC(=O)c1ccc2c(c1)OCCO2 | -6.8% |
| COc1ccc(-n2c(Cc3cccn3C)nnc2SCC(=O)N2CCCc3ccccc32)cc1 | 0.6% |
| O=C(CN1CCc2ccccc2C1)Nc1ccccc1N1CCCCCC1 | -18.8% |
| C=CCSc1ncc(C#N)c(N)n1 | 14.9% |
| COc1cc(C2C(C#N)=C(N)Oc3cc(O)ccc32)cc2c1OCO2 (configuration not stated) | -6.6% |
| CCN1C(=O)/C(=C\N2CCCc3ccccc32)SC1=S | 52.5% (active) |
| CCCCCOc1ccc(Br)cc1/C(C)=N/NC1=NCCN1 | 74.8% (active) |
| Brc1ccc(-c2nnc3n2-c2ccccc2CC3)cc1 | 2% |
